Screens (PubChem BioAssay)
Pol kappa inh – inhibitors of human DNA polymerase kappa | Q9UBT6 | purified Pol kappa, fluorescent DNA synthesis assay, 10 min | Potency, µM (highest dose often 107 µM), without a hit: top-dose activity, negative = inhibition, usual class: inhibitors | 400,000 tested, 0.53% active | AID 588579; further: on the % scale 0 is the no-effect control and ±100 the full control effect
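Pol kappa 10 nM + cpd, 15 min RT; start w/ substrate 50 nM final; fluorescence kinetic read, 0 and 10 min. Neg ctrl: buffer, no enzyme.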
Pol beta inh – inhibitors of human DNA polymerase beta; Pol beta primer extension/strand displacement, fluorescence kinetic; Potency, µM (top dose mostly 114 µM), for the others: top-dose activity change, negative = inhibition, actives largely listed as inhibitors; 340,000 tested, 1.3% active; P06746; further: on the % scale 0 is the no-effect control and ±100 the full control effect
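Kinetic readout of DNA synthesis with strand displacement by Pol beta. Compound and 10 nM enzyme sit 15 min at room temperature; 50 nM substrate starts the reaction, read immediately and at 10 min.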
POLI inh – DNA polymerase iota (human) inhibition | Q9UNA4 | Pol iota fluorescent replication assay, 10 min | Potency, µM (highest dose often 115 µM), without a hit: top-dose activity, negative = inhibition, actives largely listed as inhibitors | 390,000 tested, 1% active | AID 588590
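Pol iota at 10 nM preincubated 15 min with compounds at room temperature; reaction started with fluorescent substrate, 50 nM final. Fluorescence read kinetically at 0 and 10 min; buffer-only wells as negative control.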
Pol eta inh – inhibitors of human DNA polymerase eta. recombinant Pol eta, fluorescent DNA replication assay. Potency, µM (highest dose often 114 µM), inactives show top-dose activity change, negative = inhibition, most hits filed as inhibitors. 390,000 tested, 1.2% active; further: on the % scale 0 is the no-effect control and ±100 the full control effect
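Fluorescent replication assay: 50 nM final substrate added after a 15 min room-temperature compound preincubation with 10 nM enzyme. Signal taken at 0 min and again at 10 min.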
GLS inh – blocks human kidney-isoform glutaminase activity; GLS enzymatic activity, qHTS titration; Potency, µM (doses to about 45.5 µM), for inactives: at the highest dose activity change, negative = inhibition, most hits filed as inhibitors; 410,000 tested, 0.21% active; further: on the % scale 0 is the no-effect control and ±100 the full control effect
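Assay buffer: 45 mM KH2PO4 pH 8.2, 0.02% Tween-20. hKGA acts on L-glutamine (1 mM solution added); product glutamate is reported by an oxidase/peroxidase Amplex Red coupling, with fluorescence taken at baseline and 30 min.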
APE1 inh – blocks human APE1 abasic DNA cleavage. AID 2517. recombinant APE1, TAMRA/BHQ-2 abasic DNA cleavage fluorescence. Potency, µM (highest dose often 65.8 µM), inactives show top-dose activity change, negative = inhibition, hits mostly inhibitors. 350,000 tested, 0.35% active. P27695;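 further: plate controls were vehicle for no effect and reference inhibitor for full effect; nearly all actives have a fitted effect of over 55% in size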
Target sequence (P27695 whole entry, looked up): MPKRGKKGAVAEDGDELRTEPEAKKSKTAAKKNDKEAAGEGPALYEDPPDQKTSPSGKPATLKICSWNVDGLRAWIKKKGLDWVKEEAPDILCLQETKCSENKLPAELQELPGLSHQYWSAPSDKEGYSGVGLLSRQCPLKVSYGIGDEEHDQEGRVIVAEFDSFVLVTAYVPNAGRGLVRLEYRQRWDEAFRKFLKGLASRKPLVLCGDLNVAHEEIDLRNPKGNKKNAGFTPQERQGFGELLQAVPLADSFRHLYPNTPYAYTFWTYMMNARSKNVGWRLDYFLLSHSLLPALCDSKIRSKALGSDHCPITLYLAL
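Readout is kinetic fluorescence (ex 525, em 598 nm) from cleavage of 50 nM TAMRA/BHQ-2 THF abasic duplex by 0.75 nM APE1, compound added 15 min beforehand at RT.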
* hit, by the source's call; ? = inconclusive; · = not tested or not shown; ! = not confirmed by another sample; [ ] = dose if it differs, or a comment. Sampled rows, rich in hits. Any-hit rate of the full collection: about 2.4%. The call rests on the fitted dose curve; in most records, active means well fitted curve in the direction sought with a large enough effect; inconclusive means small, poorly fitted or top-dose-only effect, or another doubt; inactive means no such curve, though single readings can be large; an effect the other way counts as inactive or inconclusive. Potency means the concentration at half of the fitted maximal effect.

SMILES	Pol kappa inh	Pol beta inh	POLI inh	Pol eta inh	GLS inh	APE1 inh
COc1ccccc1OCC(=O)NCC1CCCN(C(=O)c2ccccc2SC)C1 (stereo unspecified)	2%	1%	23%	-25%	?	12%
CCOC(=O)C1=C(c2ccccc2)N=c2s/c(=C\c3ccc(O)cc3)c(=O)n2C1c1cccs1 (stereo unspecified)	-29%	?	45µM*	-12%	0%	0%
Cn1cccc1C1C(C#N)=C(N)OC2=C1C(=O)CC(C)(C)C2 (stereo unspecified)	4%	12%	-1%	-12%	3%	11%
CCCCCn1c(=O)c(C(=O)c2ccccc2)nc2ccccc21	-6%	25%	16%	-9%	17%	-3%
COc1cc(/C=C2\SC(=S)N(Nc3ccccc3)C2=O)ccc1O	-31%	11µM*	50µM*	?	-14%	6%
COc1cc(/C=N/NC(=O)c2ccc(-c3ccccc3)cc2)cc(OC)c1OC	?	35µM*	?	?	-2%	-8%
C[N+]1(C)CCC(=C2c3ccccc3CC(=O)c3sccc32)CC1	-6%	7.9µM*	16µM*	-6%	10%	3%
COc1cccc(-c2nc(SCc3cccc(Br)c3)n3[nH]c(=O)cc3n2)c1	-43%	13µM*	?	?	11%	·
COc1ccc(-c2cc(=O)c3c(OC(C)=O)cc(OC(C)=O)cc3o2)cc1	-9%[60.1 µM]	·	·	·	·	-2%
CC(=O)Nc1ccc(N=Cc2c(O)c3ccccc3oc2=O)cc1	2%	3%	-31%	8%	3%	-4%
CC(C)(C)c1cccc(C2(O)C(=O)c3ccccc3C2=O)c1O	-9%	7%	15%	-15%	4%	-8%
CCOC(=O)c1sc(N2N=C(C)C(N=Nc3cccc(C)c3)C2=O)nc1C (stereo unspecified)	89µM*	?	50µM*	40µM*	-2%	?
CCOC(=O)c1c(NC(=O)COC(=O)c2ccc(NC(=O)CC#N)cc2)sc(C(=O)NC)c1C	?	·	?	10µM*	-2%	?
CCCCCCc1cc2cc(C(=O)Nc3ccccc3OC)c(=O)oc2cc1O	-20%	-29%	50%	-6%	2%	3%
Cn1c(=O)c2c(SCC(=O)NCC3CCCO3)nc(-c3cccc(F)c3)nc2n(C)c1=O (stereo unspecified)	-14%[60.1 µM]	-27%	-5%	1%	-17%	·
Cc1ccc(S(=O)(=O)c2cnc(SCC(=O)Nc3ccc4c(c3)OCCO4)[nH]c2=O)cc1C	-9%	11%	6%	-11%	0%	·
O=c1ccc2cc(O)c(O)cc2o1	3.5µM*!	0%	?	-2%	52%	-4%
O=C(Nc1nc(-c2ccco2)c(-c2ccco2)s1)c1c(F)cccc1Cl	?	·	-35%	?	9%	-7%
CC1O[C@@H](O[C@@H]2C(O)C[C@H](O[C@@H]3C(O)C[C@@H](OC4CC[C@@]5(C)C6CC(O)[C@@]7(C)C(C8=CC(=O)OC8)CC[C@@]7(O)C6CC[C@@H]5C4)OC3C)OC2C)CC(O)[C@H]1O (stereo partly specified)	-2%[60.1 µM]	·	·	·	·	2%
CCCCC(=O)N/N=C/c1ccc(-c2ccc([N+](=O)[O-])cc2)o1	-16%	-17%	39%	-2%	-16%	1%
Cc1onc(-c2c(Cl)cccc2Cl)c1C(=O)N[C@@H]1C(=O)N2[C@@H]1SC(C)(C)[C@@H]2C(=O)O	-14%	2%	-8%	-8%	10µM*!	-1%
COc1ccc(NS(=O)(=O)c2c(F)cc(F)c(Cl)c2F)cc1S(=O)(=O)N1CCCCC1	-12%	-1%	-27%	-9%	20%	2%
O=C(N/N=C/c1ccc2ccccc2c1)c1ccc(COc2ccc3c(c2)CCC3)o1	-3%	35µM*	2%	10µM*	10%	-7%
CC1(C)c2ccccc2N(CC(N)=O)C12C=Cc1ccccc1O2 (stereo unspecified)	-16%	6%	-23%	-10%	9%	3%
COc1ccc2ccccc2c1/C=N/N1C(=O)CSC1=S	-36%	-2%	29%	-13%	?	-6%
